Results filed as inconclusive are left out. Where a structure was tested more than once in an assay, its records may differ in their call. Activity calls are given as the source filed them. Rule for the calls, unless noted: active = hit-call score of the fitted dose curve at least 0.9, where 1 is the maximum; inactive = score below 0.9.
How the values were obtained:
[1] = CCTE_Shafer_MEA_acute_spike_number: CCTE's Neural Acute Assay for Total Number of Spikes, Shafer Lab (AID 2284008)
Method in brief: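 Rat primary cortical neurons on 48-well MEA plates, DIV 13 or 15, at 37 C. 40 min baseline then 40 min with compound (0.03-40 uM); spikes detected at 8x rms noise, expressed as percent change from baseline.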

[2] = CCTE_Shafer_MEA_acute_burst_number: CCTE's Neural Acute Assay for Single-Electrode Bursts, Shafer Lab (AID 2284013)
Method in brief: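 Primary rat cortical neurons on 16-electrode MEA wells, treated on DIV 13 or 15 with compound at 0.03-40 uM. Single-electrode burst count from 40-min recordings at 37 C before and after exposure; percent change from baseline per well, DMSO negative control.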

[3] = CCTE_Shafer_MEA_acute_burst_duration_mean: CCTE's Neural Acute Assay for Mean Burst Duration, Shafer Lab (AID 2284014);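 note: hits are decreases in mean burst duration relative to DMSO controls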
Method in brief: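 Rat primary cortical neurons on 48-well MEA, treated at DIV 13 or 15 with 0.03-40 uM in at least 3 wells. Value is percent change in mean burst duration, comparing 40 min recordings at 37 C before and during exposure.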

[4] = CCTE_Shafer_MEA_acute_per_burst_spike_number_mean: CCTE's Neural Acute Assay for Average Number of Spikes Per Burst, Shafer Lab (AID 2284015);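 note: hits are decreases in mean spikes per burst versus baseline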
Method in brief: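 Rat primary cortical neurons on 48-well MEAs (DIV 13 or 15) were treated with 0.03-40 uM compound at 37 C. Mean spikes per burst over 40 min were recorded before and after exposure and expressed as percent change from baseline, relative to DMSO.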

[5] = CCTE_Shafer_MEA_acute_interburst_interval_mean: CCTE's Neural Acute Assay for Mean Interburst Interval, Shafer Lab (AID 2284016);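 note: percent change of mean interburst interval versus each well's own pre-dose baseline; curves fitted for decrease in interburst interval relative to DMSO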
Method in brief: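 Rat primary cortical neurons on 48-well MEAs at DIV 13 or 15 were exposed acutely to 0.03-40 uM. Spikes detected at 8x rms noise, 37 C. Mean interburst interval from 40 min recordings expressed as percent change from 40 min pre-treatment baseline.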

[6] = CCTE_Shafer_MEA_acute_burst_percentage_mean: CCTE's Neural Acute Assay for Percentage of Spikes in a Burst, Shafer Lab (AID 2284017)
Method in brief: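 Primary rat cortical neurons on 48-well MEA plates, treated on DIV 13 or 15 at 0.03-40 uM. Spikes detected at 8x rms noise at 37C; percent change from 40-min baseline to 40-min post-dose recording, fitted versus DMSO.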

[7] = CCTE_Shafer_MEA_acute_burst_percentage_std: CCTE's Neural Acute Assay for Standard Deviation of Burst Percentage, Shafer Lab (AID 2284018);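 note: fitted in the negative direction so actives lower burst percentage SD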
Method in brief: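 Rat primary cortical neurons on 48-well MEAs, DIV 13 or 15, 37 C. 40-min baseline then 40-min recording with compound (0.03-40 uM); well-level SD of per-electrode burst spike percentage, expressed as percent change from baseline.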

[8] = CCTE_Shafer_MEA_acute_per_network_burst_spike_number_mean: CCTE's Neural Acute Assay for Average Number of Spikes in a Network Burst, Shafer Lab (AID 2284019)
Method in brief: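 Rat primary cortical neurons on 48-well MEA at DIV 13 or 15, 37 C; compounds 0.03-40 uM, at least three wells each. 40-min baseline then 40-min exposure recording; percent change in mean spikes per network burst.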

[9] = CCTE_Shafer_MEA_acute_per_network_burst_spike_number_std: CCTE's Neural Acute Assay for Standard Deviation of Number of Spikes in a Network Burst, Shafer Lab (AID 2284020);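 note: fitted for decrease in spike-number SD versus DMSO so actives lower it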
Method in brief: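 Rat primary cortical neurons on 48-well MEA (16 electrodes/well), treated DIV 13 or 15 at 0.03-40 uM, ≥3 wells per compound. 40 min recordings at 37 C before and after dosing; value is percent change in network-burst spike-number SD, negative direction vs DMSO.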

[10] = CCTE_Shafer_MEA_acute_per_network_burst_electrodes_number_mean: CCTE's Neural Acute Assay for Mean Number of Electrodes in a Network Burst, Shafer Lab (AID 2284021);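 note: curves fitted for decreases only so hits reduce electrodes per burst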
Method in brief: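 Rat primary cortical neurons on 48-well MEAs, DIV 13 or 15, were treated at 0.03-40 uM. Spikes were detected at 8x rms noise and recorded at 37 C. The mean electrodes per network burst in a 40 min exposure recording was expressed as percent change from a 40 min baseline.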

[11] = CCTE_Shafer_MEA_acute_network_burst_percentage: CCTE's Neural Acute Assay for Percentage of Network Bursts, Shafer Lab (AID 2284022);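 note: curves fitted for loss so actives lower network burst percentage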
Method in brief: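 Rat primary cortical neuron networks on 48-well MEA plates, DIV 13 or 15, treated acutely with compound (0.03-40 uM, at least three wells). Percent of spikes within network bursts compared between 40-min recordings before and during exposure at 37 C, expressed as percent change.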

[12] = CCTE_Shafer_MEA_acute_cross_correlation_area: CCTE's Neural Acute Assay for Area of Cross Correlation, Shafer Lab (AID 2284024);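 note: curves fitted for loss of cross-correlation area so actives lower synchrony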
Method in brief: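 Rat primary cortical neurons on 48-well MEA, DIV 13 or 15; compounds 0.03-40 uM. Baseline and post-exposure 40 min recordings at 37 C; percent change in area under pooled inter-electrode cross-correlation near zero lag, relative to DMSO.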

[13] = CCTE_Shafer_MEA_acute_cross_correlation_HWHM: CCTE's Neural Acute Assay for Cross Correlation at Half Width at Half Maximum, Shafer Lab (AID 2284026);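 note: percent change per well from pre-dose baseline in spike cross-correlogram half width; hits are a decrease in cross-correlogram half width relative to DMSO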
Method in brief: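 Rat primary cortical neurons on 48-well MEA plates; 40-min baseline and 40-min post-exposure recordings at 37 C on DIV 13 or 15, compounds 0.03-40 uM. Spikes detected at 8x rms noise; percent change in cross-correlogram HWHM per well vs baseline.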

[14] = CCTE_Shafer_MEA_acute_synchrony_index: CCTE's Neural Acute Assay for Synchrony, Shafer Lab (AID 2284027);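 note: network synchrony index of spontaneous spiking in primary rat cortical neurons on MEAs; fitted for loss of signal so actives lower synchrony relative to DMSO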
Method in brief: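 Primary rat cortical neurons on 16-electrode MEA wells were recorded 40 min at baseline (DIV 13 or 15) and 40 min after compound (0.03-40 uM) at 37 C. Synchrony index (0-1) expressed as percent change from baseline, versus DMSO.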

[15] = CCTE_Shafer_MEA_dev_firing_rate_mean: CCTE's Neural Network Formation Assay for Mean Firing Rate, Shafer Lab (AID 2284031)
Method in brief: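 Primary rat cortical neurons on 48-well, 16-electrode MEAs (PEI-coated, laminin at plating), exposed from day 0 with compound renewed at DIV 5 and 9. Spikes recorded DIV 5, 7, 9, 12; well-mean firing rate collapsed to trapezoidal AUC, loss-of-signal vs DMSO.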

[16] = CCTE_Shafer_MEA_dev_per_burst_spike_percent: CCTE's Neural Network Formation Assay for Percent of Spikes in a Burst, Shafer Lab (AID 2284032)
Method in brief: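 Rat primary cortical neurons on 16-electrode MEA wells, dosed from plating day 0 for 12 days with renewal on DIV 5 and 9; spikes-in-bursts percentage averaged over bursting electrodes, collapsed as AUC across days 5, 7, 9, 12; loss direction versus DMSO.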

[17] = CCTE_Shafer_MEA_dev_active_electrodes_number: CCTE's Neural Network Formation Assay for Number of Active Electrodes, Shafer Lab (AID 2284040; active = hit-call score of the fitted dose curve at least 0.9, where 1 is the maximum)
Method in brief: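 Rat cortical primary cultures, 1.5 x 10^5 cells/well, PEI-coated MEA, laminin drop. Continuous exposure DIV 0–12; full media/compound change DIV 5, 9. Readout: electrodes with mean firing ≥5 spikes/min; AUC across days; loss vs DMSO.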

[18] = CCTE_Shafer_MEA_dev_burst_rate: CCTE's Neural Network Formation Assay for Burst Rate, Shafer Lab (AID 2284042)
Method in brief: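 Primary rat cortical neurons on PEI-coated 48-well MEA plates (laminin added with cells at plating) (16 electrodes/well), exposed from plating to day 12, dosing renewed at DIV 5 and 9. Burst rate averaged over active electrodes, recorded DIV 5, 7, 9, 12, summarized as AUC; loss versus DMSO.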

[19] = CCTE_Shafer_MEA_dev_bursting_electrodes_number: CCTE's Neural Network Formation Assay for Number of Bursting Electrodes, Shafer Lab (AID 2284043; active = hit-call score of the fitted dose curve at least 0.9, where 1 is the maximum)
Method in brief: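 Primary rat cortical neurons plated on 16-electrode MEA wells, exposed from day 0 with compound renewed at DIV 5 and 9. Electrodes bursting ≥1 burst per 2 min counted on days 5, 7, 9 and 12; trapezoidal AUC across days, fitted for loss versus DMSO.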

[20] = CCTE_Shafer_MEA_dev_per_burst_interspike_interval: CCTE's Neural Network Formation Assay for Burst Interspike Interval, Shafer Lab (AID 2284044);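 note: mean spike spacing inside bursts as AUC over recordings on days 5 7 9 12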
Method in brief: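 Primary rat cortical neurons on 48-well MEA plates, exposed from day 0 through day 12, treatment renewed at DIV 5 and 9. Within-burst interspike interval recorded days 5, 7, 9, 12, well-averaged, summarised as AUC; negative fit versus DMSO.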

[21] = CCTE_Shafer_MEA_dev_burst_duration_mean: CCTE's Neural Network Formation Assay for Mean Burst Duration, Shafer Lab (AID 2284045)
Method in brief: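 Primary rat cortical neurons on 48-well 16-electrode MEA plates, exposed from day 0 with renewal at DIV 5 and 9; spontaneous activity recorded on days 5, 7, 9, 12. Well-mean burst duration across bursting electrodes, collapsed as trapezoidal AUC; DMSO baseline.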

[22] = CCTE_Shafer_MEA_dev_interburst_interval_mean: CCTE's Neural Network Formation Assay for Mean Interburst Interval, Shafer Lab (AID 2284046);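 note: well-mean interburst interval of bursting electrodes as AUC over four recording days; curve fitted for decrease in interburst interval relative to DMSO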
Method in brief: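 Recordings on days 5, 7, 9 and 12 give well-mean interburst interval across actively bursting electrodes, summarized as area under the curve. Cultures: rat cortical neurons, continuous exposure from day 0, compound renewed at feeds; decrease analyzed versus DMSO.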

[23] = CCTE_Shafer_MEA_dev_inter_network_spike_interval_mean: CCTE's Neural Network Formation Assay for Mean Inter-network Spike Interval, Shafer Lab (AID 2284047)
Method in brief: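 Primary rat cortical neurons on 16-electrode MEA wells, exposed from plating day 0 through DIV 12, compound renewed at DIV 5 and 9 media changes. Mean interval between network-spike peaks recorded DIV 5, 7, 9, 12; collapsed as trapezoidal AUC, fitted downward versus DMSO.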

[24] = CCTE_Shafer_MEA_dev_network_spike_number: CCTE's Neural Network Formation Assay for Number of Network Spikes, Shafer Lab (AID 2284048)
Method in brief: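 Primary rat cortical neurons on PEI/laminin 48-well MEA plates, dosed from plating day 0 for 12 days, renewed at DIV 5 and 9. Network spike counts recorded DIV 5, 7, 9, 12, collapsed as trapezoidal AUC; DMSO baseline.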

[25] = CCTE_Shafer_MEA_dev_network_spike_peak: CCTE's Neural Network Formation Assay for Mean Number of Electrodes in Network Spike, Shafer Lab (AID 2284049)
Method in brief: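 Network-spike peak electrode count from recordings on days 5, 7, 9 and 12 was combined as trapezoidal area under the curve. Rat cortical cultures were treated continuously from plating, with compound renewed at each feed (DIV 5, 9); fits versus DMSO.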

[26] = CCTE_Shafer_MEA_dev_spike_duration_mean: CCTE's Neural Network Formation Assay for Mean Spike Duration, Shafer Lab (AID 2284051);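 note: mean network spike duration pooled as area under curve over DIV 5 to 12 recordings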
Method in brief: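 Primary rat cortical neurons on 16-electrode MEA wells (PEI-coated, laminin in plating drop), exposed from plating through DIV 12 with compound renewed at DIV 5 and 9. Mean network-spike duration recorded DIV 5, 7, 9, 12; trapezoidal AUC across days, DMSO baseline.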

[27] = CCTE_Shafer_MEA_dev_network_spike_duration_std: CCTE's Neural Network Formation Assay for Standard Deviation of Network Spike Duration, Shafer Lab (AID 2284052);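 note: area under curve of spike duration SD across recording days 5 to 12; hits are decreases in network spike duration SD versus DMSO vehicle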
Method in brief: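 Primary rat cortical neurons on PEI-coated 16-electrode MEA wells, exposed from plating day 0 through day 12 with compound renewed at DIV 5 and 9. Network spike duration SD recorded on days 5, 7, 9, 12, collapsed as trapezoidal AUC; loss-of-signal fit versus DMSO.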

[28] = CCTE_Shafer_MEA_dev_per_network_spike_spike_number_mean: CCTE's Neural Network Formation Assay for Mean Number of Spikes in a Network Spike, Shafer Lab (AID 2284053)
Method in brief: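 Primary rat cortical neurons on 48-well, 16-electrode MEA plates were exposed from plating to DIV 12, with dosing renewed on DIV 5 and 9. Spikes per network spike (0.05 s peak window) were recorded on DIV 5, 7, 9 and 12 and collapsed as trapezoidal AUC versus DMSO.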

[29] = CCTE_Shafer_MEA_dev_per_network_spike_spike_percent: CCTE's Neural Network Formation Assay for Percent of Spikes in a Network Spike, Shafer Lab (AID 2284054)
Method in brief: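 Rat primary cortical neurons were grown on 48-well MEA plates (16 electrodes/well), exposed from plating day 0 through day 12, with treatment renewed on DIV 5 and 9. Percent of spikes within 0.05 s network-spike peaks was measured, summarised as AUC across days 5, 7, 9, 12.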

[30] = CCTE_Shafer_MEA_dev_LDH: CCTE's Lactate Dehydrogenase Assay for Cytotoxicity in the Neural Network Formation Assay, Shafer Lab (AID 2284068; active = hit-call score of the fitted dose curve at least 0.9, where 1 is the maximum;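 note: exposure for twelve days from plating with re-dosing on DIV 5 and 9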)
Method in brief: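 Primary rat cortical neurons were plated on PEI/laminin MEA plates and exposed from day 0 for twelve days, with compound renewed at DIV 5 and 9. Cytotoxicity was determined by spectrophotometric LDH assay relative to DMSO.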

[31] = CCTE_Shafer_MEA_dev_AB: CCTE's Alamar Blue Assay for Cytotoxicity in the Neural Network Formation Assay, Shafer Lab (AID 2284083; active = hit-call score of the fitted dose curve at least 0.9, where 1 is the maximum;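 note: twelve days of exposure from plating with re-dosing on DIV 5 and 9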)
Method in brief: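 Primary rat cortical neurons on PEI-coated 48-well MEA plates, 1.5 x 10^5 cells/well in laminin drop; compound exposure from day 0 of plating for twelve days, renewed at medium changes on DIV 5 and 9. Viability read as resazurin reduction by fluorescence, relative to DMSO.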

[32] = CCTE_Shafer_MEA_acute_LDH: CCTE's Lactate Dehydrogenase Assay for Cytotoxicity in the Neural Acute Assay, Shafer Lab (AID 2284086; active = hit-call score of the fitted dose curve at least 0.9, where 1 is the maximum;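 note: active means LDH release rises above DMSO vehicle level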)
Method in brief: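 Primary rat cortical neurons on 48-well MEA plates, treated on day 13 or 15 post-plating. After the 40-min recording with compound, medium LDH release was read by absorbance at 490 nm. Gain of signal was fitted against DMSO negative control.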

[33] = CCTE_Shafer_MEA_dev_mutual_information_norm: CCTE's Neural Network Formation Assay for Mutual Information Normalization, Shafer Lab (AID 2284091)
Method in brief: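 Primary rat cortical neurons on PEI-coated 48-well MEA plates, 1.5 x 10^5 cells/well, exposed from day 0 through day 12 with re-dosing at DIV 5 and 9. Mutual information between electrodes recorded days 5, 7, 9, 12; trapezoidal AUC, loss-of-signal fit versus DMSO.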

[34] = CCTE_Shafer_MEA_dev_correlation_coefficient_mean: CCTE's Neural Network Formation Assay for Mean Correlation Coefficient, Shafer Lab (AID 2284093)
Method in brief: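 Spontaneous activity recorded on days 5, 7, 9 and 12 post-plating; pairwise spike correlations are averaged across active electrodes and collapsed to an area-under-curve. Rat cortical cultures are dosed from plating through 12 days, with compound renewed at media changes.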

Measured: AC50

CP(=O)(O)CC[C@H](N)C(=O)O
active: [13] 36.5 µM
inactive: [1] | [2] | [3] | [4] | [5] | [6] | [7] | [8] | [9] | [10] | [11] | [12] | [13] | [14] | [15] | [16] | [17] | [18] | [19] | [20] | [21] | [22] | [23] | [24] | [25] | [26] | [27] | [28] | [29] | [30] | [31] | [32] | [33] | [34]

From PubChem BioAssay (EPA / NIEHS)
